# Screening results: PubChem BioAssay, National Center for Advancing Translational Sciences (NCATS)
# MARV entry inh: qHTS for inhibitors of binding or entry into cells for Marburg Virus; Marburg virus pseudotyped entry inhibition, cell reporter; Potency, µM (doses to about 37.8 µM), inactives show at the highest dose activity change, negative = inhibition, hits mostly inhibitors; actives 1.8% (n = 300,000); calls by dose curve; tested in HEK293 cells; note: potency is the fitted concentration of half-maximal effect; % is set by controls: 0 for no effect and ±100 for the full control effect
# HCV inhibitor: qHTS Assay for Inhibitors of Hepatitis C Virus (HCV); AID 651820, 2012; Huh7.5.1 HCVcc-Cre infection, luciferase reporter, 44 h; Potency, µM (series often up to 41.8 µM), inactives show at the highest dose activity change, negative = inhibition, actives largely listed as inhibitors; actives 3.4% (n = 340,000); active = well fitted inhibition curve with a large enough effect; inconclusive = small, poorly fitted or top-dose-only effect, or another doubt; inactive = no such curve, though single readings can be large or run the other way; note: potency is the fitted concentration of half-maximal effect; % is set by controls: 0 for no effect and ±100 for the full control effect
#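 Cells (1,000/well) were plated 4 h before compound, then infected with HCVcc-Cre virus (~0.5 moi). After 44 h further culture, infection was read as luciferase luminescence following a 15 min substrate incubation at room temperature.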
# HCMV antiviral: qHTS Assay for inhibitors of the human cytomegalovirus (HCMV) | HFF cells, HCMV-luciferase reporter, 72 h; hits give low values | activity change, negative = inhibition, % at 57.5 µM | actives 4.5% (n = 410,000); in the data active = activity change below about -60%; inconclusive = no clear call, values can overlap the other calls; inactive = above about -39%; note: % is set by controls: 0 for no effect and ±100 for the full control effect
#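 Screen run at 2 compound doses on HFFs infected with reporter HCMV, MOI 1 PFU/cell. Luciferase activity from cell lysates at 72 h post infection gave inhibition relative to buffer-only and Salinomycin wells.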
# FMDV antiviral: High Throughput Screening for Foot and Mouth Disease Virus Antivirals | FMDV antiviral cell-based qHTS | Potency, µM (doses to about 57.9 µM), inactives show at the top dose activity change, negative = inhibition, usual class: inhibitors | actives 1.2% (n = 410,000); calls by dose curve; tested in HEK293T cells; note: read-out not given here; potency is the fitted concentration of half-maximal effect; % is set by controls: 0 for no effect and ±100 for the full control effect; nearly all actives have a fitted effect of over 45% in size
# LASV entry inh: qHTS for Inhibitors of binding or entry into cells for Lassa Virus; Potency, µM (titrated, usually from 37.9 µM), for inactives: at the top dose activity change, negative = inhibition, hits mostly inhibitors; Lassa virus pseudotype entry inhibition, cell reporter; actives 1.2% (n = 300,000); AID 540256, 2011; calls by dose curve; tested in HEK293 cells; note: potency is the fitted concentration of half-maximal effect; % is set by controls: 0 for no effect and ±100 for the full control effect; nearly all actives have a fitted effect of over 50% in size
# SARS PLpro yeast: qHTS of Yeast-based Assay for SARS-CoV PLP; S. cerevisiae expressing SARS-CoV PLpro, growth rescue; Potency, µM (highest dose often 32.9 µM), for the others: top-dose activity, positive = growth rescue, hits mostly activators; actives 0.19% (n = 330,000); calls by dose curve; note: potency is the fitted concentration of half-maximal effect; 0% is about no effect; nearly all actives have a fitted effect of over 55% in size
# Starred values were filed as active, the others as inactive; ? = inconclusive; . = no result given; [ ] = dose if it differs, or a comment. Shown are actives, neighbours in structure and some others; about 8% of the full set was active somewhere.
SMILES,MARV entry inh,HCV inhibitor,HCMV antiviral,FMDV antiviral,LASV entry inh,SARS PLpro yeast
Cc1ccc(CNC(=O)C2CCN(c3ncnc4c3nc3n4CCCCC3)CC2)cc1,.,.,-14,-2%,16%[46.1 µM],.
CCN1CCN(CCCNC(=O)c2ccc(/C=C3/Sc4ccccc4N(Cc4ccccc4F)C3=O)cc2)CC1,.,11µM*,?,-19%,.,-12%
Cc1ccc(C)c(Nc2nn3c(=O)c4ccc(C(=O)NCCc5ccccc5)cc4nc3s2)c1,.,.,9,0%,3%[46.1 µM],.
N/C(=N\OC(=O)COc1ccccc1Cl)c1ccccn1,?,34%,-11,-10%,7.3µM*,-13%
C[C@@H]1CN([C@H](C)CO)C(=O)c2c(c3ccccc3n2C)-c2ccccc2CO[C@H]1CN(C)Cc1ccc(C(F)(F)F)cc1,.,.,-106*,?,.,.
Cc1ccc(OCC(=O)Nc2ccc3c(c2)nc(CCN2CCN(c4ccccn4)CC2)n3C)cc1,.,.,-77*,3.5µM*,.,.
C[C@]12c3[nH]c4cc(-c5ccco5)ccc4c3CCN1C(=O)[C@@H](CC(=O)NCC13CC4CC(CC(C4)C1)C3)C[C@@H]2C(=O)N1CCOCC1,.,25µM*,-29,?,.,9%
COc1ccc2[nH]cc(/C=C/C(=O)c3ccccc3)c2c1,?,10µM*,3,60%,?,-3%
Cc1cccc(CSc2nc3c(cc2C#N)CN(C)CC3)c1,5%,14µM*,33,3%,9%,-2%
CCc1ccc(C(=O)c2c(N)c(-c3nc(-c4ccc5c(c4)OCO5)cs3)c3ccccn23)cc1,-6%[46.1 µM],.,11,15%,-2%[46.1 µM],.
CC(C)c1cnc2c(c1SCC(=O)NCc1ccccc1)c(=O)n(C)c(=O)n2C,.,.,3,2%,-11%[46.1 µM],.
COc1ccccc1/C=C/C(=O)c1ccc(NC(C)=O)cc1,13µM*,?,-102*,?,11µM*,-45%
COc1ccc(-c2nc(CSCC(=O)NCc3ccc4c(c3)OCO4)c(C)o2)cc1OC,?,?,-7,-25%,-4%,?
O=C1CSC(=Nc2ccc(O)cc2)N1,.,8%,25,7%,.,1%
CCCCCc1cc(O)c2c(C)cc(=O)oc2c1,-85%,11µM*,-105*,0%,?,-32%
CC(C(=O)Nc1c2c(cc3c1CCC3)CCC2)N1CCCC1 (centres undefined),?,14%,-28,-9%,?,-6%
COCC(=O)Nc1cc(C(=O)NC2CCc3ccccc32)c2c(c1)nc(-c1ccncc1)n2C (centres undefined),.,.,.,-16%,.,.
Cc1cccc(C)c1NC(=O)Cn1c(=O)n(Cc2ccccc2)c(=O)c2c(C)c(C(=O)N(C)C)sc21,.,.,10,-2%,-1%[46.1 µM],.
O=C(C1CCCN(S(=O)(=O)c2cccc3nsnc23)C1)N1CCN(c2ccccc2)CC1 (centres undefined),?,.,-40,?,?,.
CCn1c2c(c(=O)n3ncc(C(=O)N4CCN(c5ccc(C(C)=O)cc5)CC4)c13)CN(Cc1ccc(OC)cc1)CC2,.,.,-36,20µM*,10µM*,.
O=C(c1ccc2c(c1)CCO2)N1CC2ON=C(c3c(F)cccc3Cl)C2C1 (centres undefined),.,.,14,.,.,.
Cn1nc(C(=O)Nc2cccc(S(=O)(=O)N3CCCCC3)c2)c2ccccc2c1=O,6.3µM*,?,110,-16%,-22%,-3%
O=C(NCCCN1CCOCC1)c1ccc(/C=C2\Oc3ccccc3N(Cc3ccccc3F)C2=O)cc1,.,?,0,?,.,-2%
O=C1/C(=C\c2ccc(O)cc2)SC(=S)N1Cc1ccccc1,?,12%,-27,-20%,?,-17%
COc1ccc(-c2nc3c4ccccc4n(CC(=O)N4CCN(c5ccccc5F)CC4)c(=O)n3n2)cc1,.,.,9,5%,-2%[46.1 µM],.
CN(C)c1ccc(C(CNC(=O)c2ccccc2Cl)N2CCCC2)cc1 (centres undefined),.,.,-11,-3%,3%[46.1 µM],.
CCCCOc1ccc(C(=O)NCC2(c3ccc(OC)cc3)CCOCC2)cc1,?,-10%,-38,-18%,2.8µM*,3%
CCOc1ccc(NC(=O)Cc2ccc(NC(=O)N3CCCCc4ccccc43)cc2)cc1,.,.,-16,4%,8%[46.1 µM],.
CCOC(=O)c1[nH]c2c(c1Cc1ccccc1OC)C(=O)CC(c1ccccc1)C2 (centres undefined),8%[46.1 µM],.,-13,3%,-19%[46.1 µM],.
